Molecules are shown by their SMILES. This is part of a sample that, as a whole, favours compounds with a hit. Of some 79,000 tested, about 15% had one in any assay. Unmarked numbers belong to inactive results. Active and inactive are the calls of the source. Cut-off read from the data, not from the text of the source: active = growth inhibition above about 70%; inactive = the rest.

A short description of assay [1]: NCI Yeast Anticancer Drug Screen. Data for the rad50 strain (AID 155).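 Note: 0% = growth of vehicle-only cultures of the same strain.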 Particulars: S. cerevisiae rad50 strain growth inhibition; at 50.0 µM; stronger effect = higher value. Put shortly: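 Vehicle-treated cultures provide the reference for the growth inhibition reported for compound-exposed, repair-deficient yeast.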
Assay [2] in a line: NCI Yeast Anticancer Drug Screen. Data for the mec2-1 strain (AID 157). As to conditions: S. cerevisiae mec2-1 strain, at 50.0 µM, stronger effect = higher value. Put shortly:
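Test agents were screened against the mec2-1 yeast strain, with defined DNA repair or cell cycle alteration. Growth was scored as inhibition against vehicle-only controls.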

A short description of assay [3]: NCI Yeast Anticancer Drug Screen. Data for the sgs1 mgt1 strain (AID 161).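 Note: 0% = growth of cultures given vehicle only.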 As to conditions: S. cerevisiae sgs1 mgt1 strain, at 50.0 µM, stronger effect = higher value. Put shortly: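 Inhibition of yeast growth, normalised to vehicle-treated controls, is reported for a strain bearing genetic alterations in DNA damage repair.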
Assay [4] is described as follows: NCI Yeast Anticancer Drug Screen. Data for the cln2 rad14 strain (AID 165).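 Note: 0% = growth equal to vehicle treated cultures.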 Particulars: S. cerevisiae cln2 rad14 strain, at 50.0 µM, stronger effect = higher value. The method, boiled down:
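Growth of compound-exposed yeast (cln2 rad14 genotype) measured and expressed as inhibition relative to vehicle.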

The nature of assay [5]: NCI Yeast Anticancer Drug Screen. Data for the bub3 strain (AID 167). As to conditions: S. cerevisiae bub3 mutant strain, at 50.0 µM, stronger effect = higher value. Put shortly:
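Mutant yeast screening strain plus compound; vehicle-treated cultures serve as the 0% inhibition reference.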

A short description of assay [6]: NCI Yeast Anticancer Drug Screen. Data for the mlh1 rad18 strain (AID 175). Particulars: S. cerevisiae mlh1 rad18 strain growth inhibition; at 50.0 µM; stronger effect = higher value. Put shortly: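 In this whole-cell yeast screen, a strain with altered DNA damage repair is challenged with compound, and its growth is measured against matched vehicle-treated controls.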

Turning to `CC(C)(C)OC(=O)CNC(=O)C(CSC(c1ccccc1)(c1ccccc1)c1ccccc1)N1C(=O)c2ccccc2C1=O` (stereo not given), the growth inhibition in assay [1] was 45.9%; in assay [2] it was 32.5%; in assay [3], 46.2%; in assay [4], 31.9%; in assay [5] it was 73.6% (active); in assay [6], 49.5%.
In the case of `COc1ccc(COCC[C@H](C)OC2OC(CO)C(O)C(O)C2O)cc1` (stereo not given in full), the growth inhibition was 13.9% in assay [1]; -8.75% in assay [2]; -12.9% in assay [3]; -6.2% in assay [4]; 5.25% in assay [5]; -71% in assay [6].
Consider `COc1cc(OC)cc(C2OC3=C(Nc4ccccc4N3)C2=O)c1` (stereo not given), for which the growth inhibition in assay [1] was 12.8%; in assay [2], 16.1%; in assay [3], 23.2%; in assay [4], 19.4%; in assay [5], 19.4%; in assay [6], 28.1%.
Regarding `COc1ccc([C@@]23Oc4cc(OC)cc(OC)c4[C@]2(O)[C@H](O)[C@H](C(=O)N(C)C)[C@H]3c2ccccc2)cc1`, the growth inhibition in assay [1] was 91.8% (active); in assay [2] it was 93.5% (active); in assay [3], 92.8% (active); in assay [4], 91.5% (active); in assay [5], 91.3% (active); in assay [6], 91.1% (active).
`COc1cc2c(cc1C/C=C/c1cc(OC)c(OC)c(OC)c1)OCO2`: the growth inhibition in assay [1] was -1.95%; in assay [2] it was -3.1%; in assay [3] it was 22.8%; in assay [4] it was -1.65%; in assay [5] it was 8.55%; in assay [6] it was 12.2%.
Take `O=c1oc2ccccc2c(O)c1C(c1ccc2c(c1)OCO2)N1CCCC1` (stereo not given): the growth inhibition in assay [1] is 7.4%; in assay [2], 36.7%; in assay [3], 19.9%; in assay [4], 15.3%; in assay [5], 8.35%; in assay [6] it was 22.9%.
On to `COc1ccc(C(O)(c2ccccc2)c2nccc3ccccc23)cc1` (stereo not given), for which the growth inhibition in assay [1] was 6.6%; in assay [2] it was 3.75%; in assay [3], 30.4%; in assay [4], 1.45%; in assay [5], 10.3%; in assay [6] it was -9.4%.
For the molecule `CC(=O)OCC(NC(=O)C(N)CC(=O)O)C(=O)NCC(=O)Oc1ccc([N+](=O)[O-])cc1` (stereo not given), the growth inhibition in assay [1] is 13.9%; in assay [2], 15.7%; in assay [3], 11.8%; in assay [4], 12%; in assay [5], 1.9%; in assay [6], 5.75%.
Regarding `O=c1[nH]c2ccccc2c(O)c1/C=N/C(=S)NC1CCCCC1`, the growth inhibition in assay [1] was -14.6%; in assay [2] it was -36.3%; in assay [3], -7.55%; in assay [4], 14.9%; in assay [5] it was 3.45%; in assay [6], 9.25%.
For `CCOC(=O)C(C(O)c1ccc([N+](=O)[O-])cc1)P(=O)(OCC)OCC` (stereo not given), the growth inhibition in assay [1] was 24.3%; in assay [2], -16.4%; in assay [3], -4.7%; in assay [4] it was 5.25%; in assay [5], -10.9%; in assay [6], -20.2%.
Take `[O-]C(=N/C(=N/[n+]1ccccc1)c1ccccc1)c1ccccc1`: the growth inhibition was 12.2% in assay [1]; 10.9% in assay [2]; 4.2% in assay [3]; -9% in assay [4]; -4.05% in assay [5]; 2% in assay [6].
`Cc1c(Cl)cccc1NC(=O)Sc1ccc(C(C)(C)C)cc1`: the growth inhibition in assay [1] is 21.1%; in assay [2], 11.4%; in assay [3], 12.5%; in assay [4], 19.1%; in assay [5], 11.4%; in assay [6], 15.5%.
Regarding `COC(=O)c1ccc(/C=C2\CCc3ccccc3C2=O)cc1`, the growth inhibition in assay [1] was -9.9%; in assay [2], -9.15%; in assay [3], -16.2%; in assay [4] it was 12.5%; in assay [5], 14.2%; in assay [6] it was 11.2%.
For the molecule `O=C(Nc1ccc(Cl)cc1)Nc1nnc2nc(C3(c4nc5nnc(NC(=O)Nc6ccc(Cl)cc6)n5[nH]c4=O)Cc4ccccc4C3=O)c(=O)[nH]n12`, the growth inhibition in assay [1] was 29.5%; in assay [2], -1.6%; in assay [3], 8.3%; in assay [4] it was 12.9%; in assay [5], 8.75%; in assay [6], 2.3%.
`Cc1cc2c(C(C)C)c(O)c(O)c(C=Nc3ccccc3)c2c(O)c1-c1c(C)cc2c(C(C)C)c(O)c(O)c(C=Nc3ccccc3)c2c1O`: the growth inhibition was 1.45% in assay [1]; 34% in assay [2]; 49.6% in assay [3]; -23% in assay [4]; -2.3% in assay [5]; 52.8% in assay [6].
As to `CN(C)c1nc(Cl)nc2c1ncn2-c1ccccc1`, the growth inhibition in assay [1] is 9.85%; in assay [2], -23.2%; in assay [3], 3.1%; in assay [4], -10.7%; in assay [5], -31.4%; in assay [6] it was -5.1%.
Turning to `Cc1ccc(S(=O)(=O)N/N=C/c2oc(-c3ccccc3Cl)c(-c3ccccc3Cl)c2[N+](=O)[O-])cc1`, the growth inhibition in assay [1] was 54.2%; in assay [2] it was 45.3%; in assay [3], 58.5%; in assay [4], 38.4%; in assay [5], 41.5%; in assay [6], 48.1%.
For the molecule `Cc1cc(C)n(/N=C/c2ccccc2)c(=O)c1C#N`, the growth inhibition in assay [1] was 7.3%; in assay [2], -10.3%; in assay [3], 0.55%; in assay [4], -0.55%; in assay [5], 35.6%; in assay [6], -0.05%.
As to `C=C(C)[C@@]1(OC(=O)c2cc([N+](=O)[O-])cc([N+](=O)[O-])c2)C[C@@H]2CCCC[C@@H]21`, the growth inhibition in assay [1] was -43.5%; in assay [2], -26.1%; in assay [3] it was -15.8%; in assay [4] it was 5.8%; in assay [5], -7.9%; in assay [6] it was 2.1%.
In the case of `O=C1c2ccccc2C(=O)N1OCc1csc(-c2ccccc2)n1`, the growth inhibition in assay [1] was 5.5%; in assay [2] it was 6.25%; in assay [3], -4.2%; in assay [4], 5.25%; in assay [5], 0.95%; in assay [6], 27.4%.
